Values joined by “and” are separate entries in the source; they are usually repeats but may differ in a detail not shown here. Identical values can stand only once. ± gives the standard deviation of the averaged measurements.

For assay [1], the system named is DLD1. Nature of the assay: cell viability (CellTiter-Glo) relative to plate median (fraction of plate median); higher = more viable cells. The conditions noted are these: 10 µM, treatment time 24 h. In short, it runs like this: (§1)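 Kinase inhibitor library compounds were added at a final 10 µM for 24 h to colorectal cancer cells in 384-well plates, 24 h after seeding. The cells stably expressed lentiviral TCF/Wnt firefly luciferase reporters. Firefly luciferase and CellTiterGlo luminescence came from parallel plates, and each well was normalised to its plate median (webcellHTS2, additive, untransformed), averaged over two independent replicates.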

The test system of assay [2] is HCT116. The assay is described as above. The settings on record: 10 µM; treatment time 24 h; reporter: TCF4/Wnt. In short, it runs like this: as §1
Assay [3] relates to SW480. Described as above. The settings on record: 10 µM; treatment time 24 h; reporter: 7TFP. In short, it runs like this:
as §1

The test system of assay [4] is DLD1. Nature of the assay: TCF/Wnt firefly luciferase reporter signal relative to plate median (fraction of plate median); higher = higher Wnt reporter signal. The conditions noted are these: 10 µM, treatment time 24 h. In short, it runs like this: as §1
(A reporter such as luciferase makes a cellular process visible.)

Assay [5] deals with HCT116. The assay is described as above. The settings on record: 10 µM; treatment time 24 h; reporter: TCF4/Wnt. A digest of the protocol:
as §1

Assay [6] concerns SW480. The description is as above. The conditions noted are these: 10 µM; treatment time 24 h; reporter: 7TFP. In short, it runs like this: as §1

In the case of `CCN(CC)CCCCNc1ncc2cc(-c3cc(OC)cc(OC)c3)c(NC(=O)NC(C)(C)C)nc2n1`, the cell viability in the assay on DLD1 [1] (reporter: 7TFP) turned out to be 0.835 ± 0.052; with DLD1 [1] (reporter: TCF4/Wnt), 1.01 ± 0.028; with HCT116 [2], 1.055 ± 0.0071; with SW480 [3], 1.1 ± 0.071. In addition, the “TCF/Wnt firefly luciferase reporter signal” value in the assay on DLD1 [4] (reporter: 7TFP) came out at 0.702 ± 0.073; with DLD1 [4] (reporter: TCF4/Wnt) it was 0.698 ± 0.073; with HCT116 [5], 0.781 ± 0.058; with SW480 [6], 1.04 ± 0.18.
On to `CNC(=O)c1ccc(-c2cnc3ncc(Cc4ccc5ncccc5c4)n3n2)cc1F`, for which the cell viability in the assay on DLD1 [1] (reporter: 7TFP) is 0.987 ± 0.089; in the assay on DLD1 [1] (reporter: TCF4/Wnt), 0.931 ± 0.043; in the assay on HCT116 [2], 1.22 ± 0.2; with SW480 [3] it was 0.8805 ± 0.0064. The “TCF/Wnt firefly luciferase reporter signal” value was determined as 1.07 ± 0.078 in the assay on DLD1 [4] (reporter: 7TFP), 1.14 ± 0.16 with DLD1 [4] (reporter: TCF4/Wnt), 0.899 ± 0.02 with HCT116 [5] and 0.652 ± 0.26 in the assay with SW480 [6].
Turning to `Cc1cccc(-c2[nH]c(C(C)(C)C)nc2-c2ccc3nccnc3c2)n1`, the cell viability in the assay on DLD1 [1] (reporter: 7TFP) was 1.14 ± 0.064; in the assay on DLD1 [1] (reporter: TCF4/Wnt), 1.06 ± 0.14; in the assay with HCT116 [2], 1.17 ± 0.028; in the assay with SW480 [3], 0.853 ± 0.043. In addition, the “TCF/Wnt firefly luciferase reporter signal” value in the assay with DLD1 [4] (reporter: 7TFP) stood at 1.1 ± 0.042; in the assay with DLD1 [4] (reporter: TCF4/Wnt), 1.03 ± 0.12; with HCT116 [5], 1.03 ± 0.14; in the assay with SW480 [6], 0.854 ± 0.17.
As for `O=C(Nc1c[nH]nc1-c1nc2ccc(CN3CCOCC3)cc2[nH]1)NC1CC1`, the cell viability with DLD1 [1] (reporter: 7TFP) is 0.842 ± 0.038; with DLD1 [1] (reporter: TCF4/Wnt) it was 0.817 ± 0.022; in the assay with HCT116 [2] it was 0.566 ± 0.1; in the assay with SW480 [3], 1.02 ± 0.14. Also, the “TCF/Wnt firefly luciferase reporter signal” value was determined as 0.865 ± 0.018 with DLD1 [4] (reporter: 7TFP), 1.575 ± 0.0071 in the assay with DLD1 [4] (reporter: TCF4/Wnt), 0.189 ± 0.0099 with HCT116 [5] and 0.84 ± 0.052 in the assay with SW480 [6].
With `C[C@@H]1CCN(C(=O)CC#N)C[C@@H]1N(C)c1ncnc2[nH]ccc12`, the cell viability with DLD1 [1] (reporter: 7TFP) was 1.02 and 1.09; with DLD1 [1] (reporter: TCF4/Wnt), 1.07 and 1.1; in the assay on HCT116 [2] it was 1.21 and 1.14; in the assay on SW480 [3] it was 0.9 and 0.972. Besides, the “TCF/Wnt firefly luciferase reporter signal” value in the assay with DLD1 [4] (reporter: 7TFP) was 1.06 and 1.04; in the assay with DLD1 [4] (reporter: TCF4/Wnt) it was 0.874 and 0.875; in the assay with HCT116 [5] it was 1.18 and 1.36; in the assay with SW480 [6] it was 0.736 and 0.979.
On to `CN(C)C/C=C/C(=O)Nc1cc2c(Nc3ccc(F)c(Cl)c3)ncnc2cc1O[C@H]1CCOC1` [Afatinib (BIBW2992)], for which the cell viability in the assay with DLD1 [1] (reporter: 7TFP) is 0.916 ± 0.074; with DLD1 [1] (reporter: TCF4/Wnt), 0.843 ± 0.0092; in the assay with HCT116 [2], 0.635 ± 0.19; with SW480 [3] it was 1.18 ± 0.042. For the same molecule, the “TCF/Wnt firefly luciferase reporter signal” value with DLD1 [4] (reporter: 7TFP) was found to be 0.292 ± 0.089; in the assay with DLD1 [4] (reporter: TCF4/Wnt), 0.407 ± 0.0014; in the assay on HCT116 [5], 0.131 ± 0.091; in the assay on SW480 [6], 0.447 ± 0.19.
`Cc1cc(Nc2cc(N3CCN(C)CC3)nc(/C=C/c3ccccc3)n2)n[nH]1`: the cell viability in the assay on DLD1 [1] (reporter: 7TFP) is 0.88 ± 0.03; with DLD1 [1] (reporter: TCF4/Wnt), 0.942 ± 0.061; in the assay on HCT116 [2], 0.678 ± 0.019; with SW480 [3], 0.9085 ± 0.0035. Moreover, the “TCF/Wnt firefly luciferase reporter signal” value is 1.06 ± 0.11 in the assay on DLD1 [4] (reporter: 7TFP), 1.01 ± 0.21 with DLD1 [4] (reporter: TCF4/Wnt), 1.23 ± 0.33 in the assay with HCT116 [5] and 0.687 ± 0.28 with SW480 [6].
On to `Nc1ncnc2c1c(-c1cnc3[nH]ccc3c1)nn2C1CCCC1`, for which the cell viability is 0.8 ± 0.14 in the assay with DLD1 [1] (reporter: 7TFP), 0.862 ± 0.063 in the assay on DLD1 [1] (reporter: TCF4/Wnt), 0.489 ± 0.15 in the assay with HCT116 [2] and 0.967 ± 0.15 in the assay with SW480 [3]. Further, the “TCF/Wnt firefly luciferase reporter signal” value in the assay on DLD1 [4] (reporter: 7TFP) amounted to 0.322 ± 0.033; in the assay with DLD1 [4] (reporter: TCF4/Wnt), 0.51 ± 0.084; in the assay on HCT116 [5], 0.21 ± 0.035; in the assay on SW480 [6] it was 0.562 ± 0.064.
As for `Cc1ccc(C(=O)Nc2cccc(C(F)(F)F)c2)cc1Nc1nc(-c2cccnc2)nc2c1cnn2C`, the cell viability came to 1.07 ± 0.035 with DLD1 [1] (reporter: 7TFP), 1.06 in the assay with DLD1 [1] (reporter: TCF4/Wnt), 0.912 ± 0.2 with HCT116 [2] and 1.05 ± 0.042 in the assay on SW480 [3]. For the same molecule, the “TCF/Wnt firefly luciferase reporter signal” value in the assay with DLD1 [4] (reporter: 7TFP) was 1.36 ± 0.085; with DLD1 [4] (reporter: TCF4/Wnt), 0.925 ± 0.2; in the assay with HCT116 [5], 1.12 ± 0.099; in the assay on SW480 [6] it was 0.952 ± 0.48.
